Laboratory results taken from PubChem BioAssay (NCI).
This is part of a sample that, as a whole, favours compounds with a hit. Of some 83,000 tested, about 20% had one in any assay.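 Plates (96-well) were seeded with cells, treated with compound at one concentration, and incubated for 48 hours before percent growth was determined.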 Unmarked numbers belong to inactive results. The source made the active and inactive calls.

test system: HS 578T breast; experiment: NCI-60 one-dose screen, 48 h (100 = growth as untreated, 0 = no growth, -100 = all killed); details: 10 µM
Description: Growth inhibition of the HS 578T human tumor cell line is measured as a screen for anti-cancer activity. Cells are grown in 96 well plates and exposed to the test compound for 48 hours. Compounds are tested at a single concentration, which is 10^-5 M for most compounds. The reported endpoint is percent growth (GI% or GIPRCNT), where numbers from 0 - 100% represent growth inhibition, and numbers from -100% - 0 represent cell death. For example, a value of 40 represents 60% growth inhibition. A value of 0 means no net growth occurred over the course of the experiment. A value of -40 indicates 40% of cells at the beginning of the experiment died by the end of the experiment. A value of -100 means all cells are dead at the end of the experiment.
NCI-60 Human Tumor Cell Lines Screen was performed using the standard one-dose NCI protocol, which is described in more detail at https://dtp.cancer.gov/discovery_development/nci-60/default.htm.
Compounds with GIPRCNT values below 10 were considered active. Activity score was based on GIPRCNT using the following formula: […]
Score is 0 for GIPRCNT values of 100 or above, 50 for GIPRCNT values of 0, and 100 for GIPRCNT values of -100.

| SMILES | growth |
| --- | --- |
| COc1ccc2c(CCCc3ccc(Cl)cc3Cl)c3[n+](cc2c1OC)CCc1cc2c(cc1-3)OCO2 | 32.9% |
| C=CC(=O)N(C)[C@H]1C[C@H]2OC(C)(C1OC)n1c3ccccc3c3c4c(c5c6ccccc6n2c5c31)C(=O)NC4 (stereo not given in full) | -14.9% (active) |
| O=C(CNc1nnc(-c2ccc(Cl)cc2)o1)Nc1ccc(-c2nc3ccccc3s2)cc1 | 96.9% |
| Nc1cc2c(cc1Br)-c1c(C(=O)O)cccc1C2O (stereo not given) | 143% |
| O=C1CC(c2cccc(F)c2)c2c(n[nH]c2-c2ccc(Cl)cc2)N1 (stereo not given) | 91.2% |
| CC(=O)CC1CCCC1c1ccc2ccccc2c1 (stereo not given) | 100% |
| Cc1ccccc1Nc1nc2nonc2nc1Nc1cccc(C)c1C | 72.6% |
| Cc1[nH]n(C(N)=S)c(=O)c1N=Nc1ccc(S(=O)(=O)Nc2ccncn2)cc1 | 86.2% |
| CC(=Nc1ccccc1)C1=C(O)C(Cc2ccccc2)NC1=O (stereo not given) | -15.3% (active) |
| COc1ccc(C(=O)N2c3ccccc3Sc3ccccc32)c(F)c1 | 15.9% |
| CC(C)C1CCC(C)C(C2(C#N)C(N)=NC(N)=C2C#N)C1=O (stereo not given) | 101% |
| Cc1cc(O)cc(-c2c(-c3ccnc(-c4cccnc4)c3)cnn2C)c1 | 58.9% |
| C=CCC(=O)N[C@H](/C=C/C(=O)O)Cc1ccc(-c2cc(Cl)cc(Cl)c2)cc1 | 97% |
| Cc1cccc(NC(=O)[C@@H]2c3ccccc3C(=O)N(c3ccc(Cl)cc3)[C@H]2c2ccc(Cl)cc2)n1 | 72.4% |
| Nc1nc(Nc2ccccc2)c(C=Nc2ccccc2)c(=O)[nH]1 | 87.5% |
| C[C@@H](C[C@H](CCO)c1cc(C(F)(F)F)cc(C(F)(F)F)c1)c1ccc2ccccc2c1 | 106% |
| CC12O[C@H](C[C@@H](OC(=O)CCC(=O)O)[C@H]1O)n1c3ccccc3c3c4c(c5c6ccccc6n2c5c31)C(=O)NC4=O | 19.2% |
| CN1CCN(CCCOc2cccc3nc(Nc4ccc(Cl)c(C(F)(F)F)c4)ccc23)CC1 | 32.6% |
| CCCCCCCCCNCCCCCCCCC | 83.7% |
| Oc1ccc(/C=N/Nc2nnc(N/N=C/c3ccc(O)cc3O)c3ccccc23)c(O)c1 | -76.8% (active) |

| SMILES | growth |
| --- | --- |
| [2H]C1([2H])[C@H](C)O[C@H](C)C([2H])([2H])N1c1ccc(NC(=O)c2cccc(-c3ccc(OC(F)(F)F)cc3)c2C)cn1 | 88.2% |
| Clc1ccc(/C=C/c2cc(N3CCOCC3)c3cc(Cl)c(Cl)cc3n2)cc1 | 102% |
| Cc1cc(N2CCCC2)nc(N(CCCNc2ccnc3cc(Cl)ccc23)Cc2ccc3c(c2)OCO3)n1 | -32.2% (active) |
| CO[C@H](C(=O)N[C@@H](CCCCNC(=O)OCc1ccccc1)C(=O)OC(C)(C)C)[C@@H]1Cc2cc3cc(OC4CC(OC5CC(O)C(O)C(C)O5)C(O)C(C)O4)c(C)c(O)c3c(O)c2C(=O)[C@H]1OC1CC(OC2CC(OC3CC(C)(O)C(O)C(C)O3)C(O)C(C)O2)C(O)C(C)O1 (stereo not given in full) | -16.4% (active) |
| Cc1cc(C)n(CC(=O)Nc2ccc(-c3nc4ccccc4s3)cc2)n1 | 113% |
| COc1cnc2c(c1)C(=O)c1c-2n(CCCN2CCOCC2)c(=O)c2cc(Cl)ccc12 | 79.2% |
| CC(C)(C)C(=O)OCOP(=O)(OCOC(=O)C(C)(C)C)C1CCCN(OC(=O)c2ccccc2)C1=O (stereo not given) | 8% (active) |
| CCCC(=O)OCC1OC(n2cnc3c(=S)nc[nH]c32)C(OC(=O)CCC)C1OC(=O)CCC (stereo not given) | 47.7% |
| C=C1C[C@H](O)[C@H](Br)C(C)(C)[C@@]12CCC(C)=C(Cl)C2 | 22.3% |
| CCC1(/C=N/NC(N)=S)NC(=O)NC1=O (stereo not given) | 104% |
| CC(C)(C)OC(=O)N1CCC(O)[C@@H](O[Si](c2ccccc2)(c2ccccc2)C(C)(C)C)[C@H]1/C=C/c1ccccc1 (stereo not given in full) | 55.8% |
| Nc1c2c(c(O)c3c1=C(CO)C=N3)=NCCS2 | 5.57% (active) |
| COc1cc(-c2nc(C(=O)NCC(=O)O)nn2-c2ccc(Cl)cc2)cc(OC)c1OC | 106% |
| Clc1ccc(Nc2nccc(Nc3ccc4[nH]ncc4c3)n2)cc1 | 61.5% |
| O=C(Cn1ccnc1)Nc1ccc(-c2nc3ccccc3s2)cc1 | 86.9% |
| CCCCCCCC(=O)SCC/C=C/[C@@H]1CC(=O)NCc2cc(ccn2)C2=N[C@@](C)(CS2)C(=O)N[C@@H](C(C)C)C(=O)O1 | -8.43% (active) |
| CCOC(=O)C1=C(C)NC(=O)NC1c1cc(=O)oc2ccc(C)cc12 (stereo not given) | 109% |
| Cc1cc2c(-c3nc4ccccn4c3N)c(O)c(O)cc2c(O)c1-c1c(C)cc2c(-c3nc4ccccn4c3N)c(O)c(O)cc2c1O | 37.6% |
| COc1cc2c(cc1O)c(=O)n(CCN(C)C)c1c3cc4c(cc3ncc21)OCO4 | 11.4% |
| CCN1CCN(Cc2ccc(NC(=O)Nc3nc(-c4cc(OC)c(OC)c(OC)c4)cs3)cc2C(F)(F)F)CC1 | 40% |
